These results are taken from PubChem BioAssay AID720568 (Broad Institute, 2013).

Results with a measured potency or affinity are listed apart. Active and inactive are the calls of the source. No rule for the calls is given here.

The nature of this experiment: HepG2 cell cytotoxicity, dose response, cytotoxicity control, dry powder samples (AID 720568). The note with it: plate reader; series mostly up to 15 µM.

On to `COc1ccc(CSc2nnc(-c3ccccc3)o2)cc1`, for which the call was inactive.

`c1ccc(CSc2nnc(-c3ccccc3)o2)cc1`: the outcome was inactive.
